DAX1 inh-1 – inhibitors of DAX1 repression of SF-1 activated StAR promoter; HEK293T StAR-luciferase reporter, SF-1/DAX-1 repression relief; inhibition, % at 6.8 µM; 1.1% of 370,000 active; AID 652010;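 active = inhibition above the mean over all tested compounds plus 3 SD, cut at about 3.6% in these data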;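 note: 0% = DAX-1 cells with DMSO and 100% = cells lacking DAX-1 with DMSO; higher inhibition means more luminescence from relief of DAX-1 repression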
DAX1 inh-2 – NR0B1 (DAX1) inhibition. AID 504766. HEK293 Gal4-DAX1 luciferase reporter, luminescence. inhibition, % at 6.75 µM. 0.99% of 340,000 active;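 active = inhibition above the mean over all tested compounds plus 3 SD, cut at about 4.2% in these data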;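 note: 0% = DAX1-transfected cells with DMSO and 100% = empty-vector control cells with DMSO; inhibition shows as a rise in luminescence from relieved DAX1 repression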
Target sequence (P51843 207-470 limits assumed): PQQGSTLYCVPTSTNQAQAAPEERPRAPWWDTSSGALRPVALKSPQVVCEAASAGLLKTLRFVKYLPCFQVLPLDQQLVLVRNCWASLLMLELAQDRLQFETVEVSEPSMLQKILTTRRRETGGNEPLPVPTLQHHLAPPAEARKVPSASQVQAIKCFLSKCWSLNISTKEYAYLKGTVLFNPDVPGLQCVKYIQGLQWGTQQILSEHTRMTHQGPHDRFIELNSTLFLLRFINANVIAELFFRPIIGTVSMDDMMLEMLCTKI
ssDAF12 agonist – activates DAF-12 receptor from parasite S. stercoralis; 1% of 370,000 active; HEK293 ssDAF-12/GRIP1 lit1-tk-luc reporter, luminescence; % of 3 µM dafachronic acid response; AID 652126; activation, % at 6.8 µM;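 active = activation above the mean over all tested compounds plus 3 SD, cut at about 0.9% in these data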;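 note: 0% = DMSO-only wells and 100% = 3 µM delta7-dafachronic acid wells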
hcDAF12 agonist – activates DAF-12 receptor from parasite H. contortus; 1.4% of 370,000 active; activation, % at 6.8 µM; HEK293 hcDAF-12 lit1-tk-luc reporter, luminescence; 0% DMSO, 100% Δ7-dafachronic acid;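 active = activation above the mean of all tested compounds plus 3 SD, cut at about 5.5% in these data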;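 note: 100% = response to 3 µM Δ7-dafachronic acid high control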
hgDAF12 agonist – activates the H. glycines DAF-12 receptor ligand-binding domain. HEK293 GAL4-hgDAF12 UAS-luciferase reporter, agonist luminescence; normalized to butyrate control. activation, % at 6.8 µM. 1.8% of 370,000 active;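 active = activation above a cutoff set at the mean of all screened compounds plus 3 SD, cut at about 10% in these data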;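 note: 0% = DMSO wells and 100% = sodium butyrate wells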
LXR ag – counter-screen for hcDAF-12 agonists: agonists of human LXR-beta; AID 743027; HEK293 Gal4-LXR tk-luc reporter, luminescence, 24 h; normalized: DMSO 0%, positive control 100%; 3,400 tested, under 10 active; activation, % at 6.8 µM; shares compounds with hcDAF12 agonist;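 active = mean percent activation of the reporter above a cutoff set as the average over tested compounds plus their standard deviation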
hcDAF12 conf – confirmation of H. contortus DAF-12 agonists; HEK293 hcDAF-12 lit1-tk-luc reporter, luminescence; % of Δ7-dafachronic acid response; shares compounds with hcDAF12 agonist; activation, % at 6.8 µM; 61% of 3,400 active; AID 743032;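 active = mean activation across triplicate tests above the threshold derived from the earlier primary screen, cut at about 5.5% in these data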;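 note: 0% = DMSO only wells and 100% = 3 µM Δ7-dafachronic acid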
hgDAF12 conf – confirmation of H. glycines DAF-12 agonists. 80% of 3,300 active. shares compounds with hgDAF12 agonist. activation, % at 6.8 µM. HEK293 GAL4-hgDAF12 luciferase reporter, agonist mode; percent of butyrate response;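 active = mean activation over triplicate wells above the hit cutoff derived from the earlier primary screen, cut at about 11% in these data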;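 note: 0% = DMSO low control and 100% = 2 mM sodium butyrate high control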
LXRb DAF12 ctr – counter-screen for DAF-12 agonists: agonists of human LXR-beta; shares compounds with hgDAF12 agonist; HEK293 Gal4-LXR luciferase reporter, 24 h; activation, % at 6.8 µM; 3,300 tested, under 10 active; AID 743051;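 active = mean activation of the triplicate above a set limit carried over from the primary screen, none filed active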
Active calls of the source: *; . = not tested or not shown. This is a sample that favours compounds with a hit; in the whole collection about 4.1% have one here.

SMILES	DAX1 inh-1	DAX1 inh-2	ssDAF12 agonist	hcDAF12 agonist	hgDAF12 agonist	LXR ag	hcDAF12 conf	hgDAF12 conf	LXRb DAF12 ctr
Cc1cccnc1Nc1nc(-c2ccc(F)cc2)cs1	3	6.2*	1.9*	10*	18*	1	8.2*	16*	1
COc1ccc(-c2cc(-c3ccccc3O)[nH]n2)cc1OC	3.6*	4	0	7.9*	16*	1	3	16*	1
O=C1/C(=C\c2cccs2)Sc2ccc3ccccc3c21	4.0*	5.2*	6.4*	22*	16*	2	19*	31*	1
O=S1(=O)c2ccc(N3CCN(Cc4ccccc4F)CC3)cc2Oc2ccccc2CN1Cc1cn(Cc2cccc(F)c2)nn1	-1	.	-2	-1	-2	.	.	.	.
N/C(=N\c1nc2ccccc2o1)NC(=O)c1ccccc1F	1	1	-1	1	3	.	.	.	.
Nc1c(-c2ccccc2)cnn1-c1cccc(Cl)c1	2	4	0	7.1*	15*	1	4	17*	1
O=C(NN=C1CCCC1)c1cccs1	4.4*	3	1	7.0*	22*	0	1	4	0
CC(C)COc1ccc(-c2cc(C(=O)NN)[nH]n2)cc1	4.0*	0	2.2*	13*	20*	0	3	6	0
O=[N+]([O-])c1ccccc1-c1cc(-c2ccccc2O)n[nH]1	2	1	1	7.9*	16*	1	4	13*	0
O=C(CSc1nnc(-c2ccccc2)n1Cc1ccco1)Nc1ccc(OCc2ccccc2)cc1	-1	.	-1	-2	3	.	.	.	.
COc1ccc(-c2nc3c4ccccc4ccn3c2Cc2cccc(F)c2)cc1OC	-1	.	1.0*	6.7*	16*	1	7.4*	14*	0
Cc1cc(C(=O)NNC(=O)c2cccc(Cl)c2)no1	0	.	-1	0	1	.	.	.	.
Oc1ccccc1C=NC(N=Cc1ccccc1O)c1ccccc1O (centres undefined)	0	.	0	0	1	.	.	.	.
S=C(Nc1ccccc1Cl)N1CCCCCC1	0	-1	-1	0	1	.	.	.	.
Nc1nn(-c2ccccc2)c(N)c1N=Nc1ccccc1	1	-1	1	9.0*	22*	1	4	29*	1
Cc1cc(N2CCOCC2)n2ncc(-c3ccccc3Cl)c2n1	3	4	0	6.9*	18*	1	7.0*	16*	1
CCC[C@H]1[C@@H](N)CC[C@@]23CCCN2C(=O)CCC[C@@H]13	.	.	-2	1	-3	.	.	.	.
Nc1cc(-c2nc3ncccc3o2)ccc1Cl	3	2	1.4*	12*	14*	1	8.3*	10	0
Oc1nc(Nc2ccc(F)cc2)sc1/C=C1\C=Nc2ccccc21	-1	0	0	1	-2	.	.	.	.
COc1cccc(N(C(=O)c2nc3nccc(C)n3n2)c2nc3ccccc3s2)c1	4.0*	1	1.1*	8.4*	20*	1	5	16*	1
O=C(N/N=C/c1cc(Br)cs1)c1ccc2c(c1)OCCO2	0	.	-1	6.6*	15*	1	2	24*	1
CC(NC(=O)/C(C#N)=C/c1cccs1)c1ccccc1 (centres undefined)	-2	-2	-2	-1	-2	.	.	.	.
O=C(O)c1ccc(N/N=C/c2ccc(F)c(F)c2)cc1	4	-2	1	11*	18*	2	8.2*	16*	1
O=C1c2ccccc2C(=O)N1CCOc1ccccc1	3	2	1.2*	6.9*	14*	1	8.8*	17*	0
CC(=O)Nc1ccc(NC(=O)CSc2nnc(NC(=O)c3ccccc3F)s2)cc1	3	1	0	7.1*	17*	1	7.2*	13*	0
SMILES	DAX1 inh-1	DAX1 inh-2	ssDAF12 agonist	hcDAF12 agonist	hgDAF12 agonist	LXR ag	hcDAF12 conf	hgDAF12 conf	LXRb DAF12 ctr
CCNC(=S)Nc1ccc(OCc2nc3ccccc3s2)cc1	1	4	1.2*	7.8*	10	1	8.2*	.	.
COc1ccc(-c2cc(=O)c3ccccc3o2)cc1	4	8.4*	0	9.0*	20*	1	8.2*	15*	1
CCN(CC)CCn1c2c(c(SCC(=O)Nc3nc4ccc(C)cc4s3)nc1=O)CCC2	1	0	-1	-2	3	.	.	.	.
Cc1ccc(Nc2ncnc3c2oc2ccccc23)cc1	2	4.3*	1.3*	11*	15*	2	8.1*	18*	1
C=CCN(C)CC#CCCCCl	2	.	-1	0	0	.	.	.	.
Cc1ccccc1NC(=O)c1onc2c1CCCC2	2	3	0	3	10	.	.	.	.
c1ccc(Nc2nc3ccccc3o2)cc1	3	2	0.9*	8.1*	14*	1	8.3*	21*	1
C[C@H]1COc2cc(Br)ccc2S(=O)(=O)N1Cc1cn(CCC2OCCO2)nn1	0	.	-1	-1	0	.	.	.	.
O=C(N[C@H](C(=O)N1CCC[C@H]1C(=O)NCc1ccccc1)c1ccccc1)c1ccccc1	-1	.	-1	0	1	.	.	.	.
Cc1ccc2[nH]c(O)c(N=Nc3ccccc3C)c2c1	0	-1	0	4	-1	.	.	.	.
COc1ccccc1NC(=O)CC1SC(=N)N(c2ccccc2)C1=O (centres undefined)	0	1	-2	2	0	.	.	.	.
N/C(=N\OC(=O)c1cccc(Cl)c1)c1ccccn1	3.9*	-5	1	13*	10	1	8.2*	.	.
CC(C)n1nnnc1C1c2ccccc2OCC(=O)N1Cc1cccc(C(F)(F)F)c1 (centres undefined)	0	.	-1	2	1	.	.	.	.
Cc1ccc(-c2csc(NC(=O)C3=COCCO3)n2)cc1	1	1	-1	2	10	.	.	.	.
CC(=O)Nc1cccc(/C(C)=N/NC(=O)c2cccs2)c1	2	4	0	6.7*	18*	0	1	1	0

Source: PubChem
